Among all 5,500 compounds or so, about 2,000 (36%) were called active. Another 18% or so got no clear call; they are omitted. No stated cut-off is given here; in the data, active means normalized growth mostly below about 0.91 (no sharp cut-off); inconclusive means no clear call, values can overlap the other calls; inactive means mostly above about 0.92. The list shows a part of the results.
Experiment: chemical genetic growth profiling, strain panel (AID 1159580);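 further: tested at 20 µM; growth read once vehicle control cultures reached saturation at 30 °C; 1 = growth at the plate median or of vehicle wells; lower values mean less growth of the strain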
Conditions: growth OD

Measured: normalized growth

COc1ccccc1OCCNCC(O)COc1cccc2[nH]c3ccccc3c12 (stereo unspecified)
inactive: S. cerevisiae deletion strains, locus YKL009W, strain mrt4, active compounds read low 1.01 | S. cerevisiae deletion strains, locus YKL068W, active compounds read low 1.01 | S. cerevisiae deletion strains, locus YKL085W, strain MDH1 (second series), active compounds read low 1.01 | S. cerevisiae deletion strains, locus YKL085W, strain MDH1, active compounds read low 1.01 | S. cerevisiae deletion strains, locus YKL160W, strain elf1, active compounds read low 1.01 | S. cerevisiae deletion strains, locus YKL190W, strain CNB1, active compounds read low 0.997 | S. cerevisiae deletion strains, locus YKR001C, strain vps1, active compounds read low 1.05 | S. cerevisiae deletion strains, locus YKR026C, strain gcn3, active compounds read low 1.02 | S. cerevisiae deletion strains, locus YKR091W, strain srl3, active compounds read low 1.01 | S. cerevisiae deletion strains, locus YLL001W, strain dnm1, active compounds read low 1.01 | S. cerevisiae deletion strains, locus YLL026W, active compounds read low 1.02 | S. cerevisiae deletion strains, locus YLL041C, strain sdh2, active compounds read low 1.01 | S. cerevisiae deletion strains, locus YLR027C, strain aat2, active compounds read low 1.01 | S. cerevisiae deletion strains, locus YLR039C, strain RIC1, active compounds read low 1.09 | S. cerevisiae deletion strains, locus YLR058C, strain SHM2, active compounds read low 1 | S. cerevisiae deletion strains, locus YLR102C, strain apc9, active compounds read low 1 | S. cerevisiae deletion strains, locus YLR113W, strain HOG1, active compounds read low 0.987 | S. cerevisiae deletion strains, locus YLR221C, strain rsa3, active compounds read low 1.01 | S. cerevisiae deletion strains, locus YLR258W, strain gsy2, active compounds read low 1.02 | S. cerevisiae deletion strains, locus YLR262C, strain YPT6 (second series), active compounds read low 1.05 | S. cerevisiae deletion strains, locus YLR262C, strain YPT6, active compounds read low 1.06 | S. cerevisiae deletion strains, locus YLR268W, strain sec22, active compounds read low 1.01 | S. cerevisiae deletion strains, locus YLR320W, strain mms22, active compounds read low 1.02 | S. cerevisiae deletion strains, locus YLR330W, strain CHS5, active compounds read low 1.01 | S. cerevisiae deletion strains, locus YLR342W, strain FKS1 (second series), active compounds read low 0.993 | S. cerevisiae deletion strains, locus YLR342W, strain FKS1, active compounds read low 1.01 | S. cerevisiae deletion strains, locus YLR357W, strain rsc2, active compounds read low 1 | S. cerevisiae deletion strains, locus YLR370C, strain arc18, active compounds read low 1.01 | S. cerevisiae deletion strains, locus YLR371W, strain rom2, active compounds read low 1.01 | S. cerevisiae deletion strains, locus YLR384C, strain iki3, active compounds read low 1.03 | S. cerevisiae deletion strains, locus YLR418C, strain cdc73, active compounds read low 0.999 | S. cerevisiae deletion strains, locus YML016C, strain PPZ1, active compounds read low 1.01 | S. cerevisiae deletion strains, locus YML032C, strain rad52, active compounds read low 1.02 | S. cerevisiae deletion strains, locus YML120C, strain ndi1, active compounds read low 1.01 | S. cerevisiae deletion strains, locus YML124C, strain tub3, active compounds read low 1.02 | S. cerevisiae deletion strains, locus YMR058W, strain fet3, active compounds read low 1.03 | S. cerevisiae deletion strains, locus YMR078C, strain ctf18, active compounds read low 1.02 | S. cerevisiae deletion strains, locus YMR125W, strain sto1, active compounds read low 1.01 | S. cerevisiae deletion strains, locus YMR129W, active compounds read low 1.01 | S. cerevisiae deletion strains, locus YMR205C, strain PFK2, active compounds read low 1.04 | S. cerevisiae deletion strains, locus YMR223W, strain ubp8, active compounds read low 1 | S. cerevisiae deletion strains, locus YMR231W, strain pep5, active compounds read low 1.01 | S. cerevisiae deletion strains, locus YMR263W, strain SAP30, active compounds read low 0.979 | S. cerevisiae deletion strains, locus YMR307W, strain GAS1, active compounds read low 0.972 | S. cerevisiae deletion strains, locus YNL067W, strain RPL9B, active compounds read low 0.962 | S. cerevisiae deletion strains, locus YNL071W, strain lat1, active compounds read low 0.996 | S. cerevisiae deletion strains, locus YNL128W, strain TEP1, active compounds read low 1 | S. cerevisiae deletion strains, locus YNL153C, strain GIM3, active compounds read low 1 | S. cerevisiae deletion strains, locus YNL183C, strain NPR1, active compounds read low 0.962 | S. cerevisiae deletion strains, locus YNL209W, strain ssb2, active compounds read low 1.02 | S. cerevisiae deletion strains, locus YNL233W, strain BNI4, active compounds read low 1 | S. cerevisiae deletion strains, locus YNL248C, strain rpa49, active compounds read low 1.02 | S. cerevisiae deletion strains, locus YNL250W, strain rad50, active compounds read low 1 | S. cerevisiae deletion strains, locus YNL271C, strain bni1, active compounds read low 1.02 | S. cerevisiae deletion strains, locus YNL298W, strain CLA4, active compounds read low 1.03 | S. cerevisiae deletion strains, locus YNL307C, strain MCK1, active compounds read low 1.01 | S. cerevisiae deletion strains, locus YNL322C, strain KRE1 (second series), active compounds read low 0.989 | S. cerevisiae deletion strains, locus YNL322C, strain KRE1, active compounds read low 1 | S. cerevisiae deletion strains, locus YNR049C, strain mso1, active compounds read low 1.01 | S. cerevisiae deletion strains, locus YNR052C, strain pop2, active compounds read low 1.01 | S. cerevisiae deletion strains, locus YOL006C, strain TOP1, active compounds read low 1 | S. cerevisiae deletion strains, locus YOL012C, strain htz1 0.91 | S. cerevisiae deletion strains, locus YOL147C, strain pex11, active compounds read low 1.01 | S. cerevisiae deletion strains, locus YOR001W, strain rrp6, active compounds read low 1.01 | S. cerevisiae deletion strains, locus YOR061W, strain CKA2, active compounds read low 1.01 | S. cerevisiae deletion strains, locus YOR069W, strain VPS5, active compounds read low 0.997 | S. cerevisiae deletion strains, locus YOR070C, strain gyp1, active compounds read low 1 | S. cerevisiae deletion strains, locus YOR080W, strain dia2, active compounds read low 1 | S. cerevisiae deletion strains, locus YOR083W, strain WHI5, active compounds read low 1 | S. cerevisiae deletion strains, locus YOR106W, strain vam3, active compounds read low 1.02 | S. cerevisiae deletion strains, locus YOR136W, strain idh2, active compounds read low 1.02 | S. cerevisiae deletion strains, locus YOR144C, strain elg1, active compounds read low 1.02 | S. cerevisiae deletion strains, locus YOR184W, strain ser1, active compounds read low 0.999 | S. cerevisiae deletion strains, locus YOR231W, strain MKK1, active compounds read low 0.999 | S. cerevisiae deletion strains, locus YOR265W, strain rbl2, active compounds read low 0.996 | S. cerevisiae deletion strains, locus YOR270C, strain vph1, active compounds read low 1.03 | S. cerevisiae deletion strains, locus YOR290C, strain snf2, active compounds read low 1.01 | S. cerevisiae deletion strains, locus YOR316C, strain cot1, active compounds read low 1.02 | S. cerevisiae deletion strains, locus YPL051W, strain arl3, active compounds read low 1.01 | S. cerevisiae deletion strains, locus YPL055C, strain LGE1, active compounds read low 1.01 | S. cerevisiae deletion strains, locus YPL078C, strain atp4, active compounds read low 1.03 | S. cerevisiae deletion strains, locus YPL106C, strain sse1, active compounds read low 1.02 | S. cerevisiae deletion strains, locus YPL240C, strain hsp82, active compounds read low 1.01 | S. cerevisiae deletion strains, locus YPL241C, strain CIN2, active compounds read low 0.996 | S. cerevisiae deletion strains, locus YPL256C, strain CLN2, active compounds read low 0.994 | S. cerevisiae deletion strains, locus YPR119W, strain clb2, active compounds read low 1.02 | S. cerevisiae deletion strains, locus YPR141C, strain kar3, active compounds read low 1.03 | S. cerevisiae deletion strains, locus YPR163C, strain tif3, active compounds read low 1.02 | S. cerevisiae deletion strains, locus YPR167C, strain met16, active compounds read low 1.02 | S. cerevisiae deletion strains, strain wtn01, active compounds read low 1.01 | S. cerevisiae strains, strain wild type, active compounds read low 0.984
